Assay results reported in PubChem BioAssay.
For part of these data: Results with a measured potency or affinity are listed apart. Activity calls are given as the source filed them. No stated cut-off is given here; in the data, active means parasite load remaining mostly below about 12% (no sharp cut-off); inactive means mostly above about 10%. Numbered stars: 1 amine (or outer) side, 2 acyl side, 3 side chain; on linkers, the order of the positions; unused ones are H or OH. Bridge positions count the residues as written; N and C are the ends. Square brackets hold non-standard residues; d marks the D form. Peptide text beside a SMILES is read from it. * marks the point of attachment. ξ: configuration not given here. ΔAla(Z-3-ureido) = NC(=O)N/C=C(\N)C(=O)O; X2 = NC1=NCCC(C(N[*:1])C(=O)[*:2])N1; ξβ3hOrn = NCCCC(N)CC(=O)*; Dap = NC[CH](N)C(=O)O

How the values were obtained:
[1] = blockers of polyQ-driven CASP3 activation – cell-based (AID 1583); settings: polyglutamine-induced caspase-3 activation, cell assay; stronger effect = higher value;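 tested at 10 µM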
[2] = yeast 75Q aggregation reduction – 75Q-TubU reporter (AID 1593); settings: Yeast 75Q polyglutamine aggregation reporter
[3] = restoration of touch response, mutant HTT neurons – whole organism, C. elegans mechanosensory neurons, N-terminal huntingtin (AID 1599); settings: C. elegans polyQ-huntingtin mechanosensory neurons, stronger effect = higher value
[4] = blockers of cytochrome c efflux from mitochondria – biochemical, purified mitochondria (AID 1603); settings: stronger effect = lower value;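 further: mouse liver mitochondria challenged with calcium chloride; signal normalized to the plate average as 100%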
[5] = polyglutamine aggregate formation blockers (AID 1604); settings: polyglutamine-induced protein aggregation inhibition assay; stronger effect = higher value; tested at 2.5 µM
[6] = glutamate transport activators, MN-1 cells, MN-1 cell line (AID 1612); settings: MN-1 motor neuron cells, stronger effect = higher value;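 further: tested at 1 µM final; 0% = mean of DMSO vehicle wells on each plate; positive means more glutamate uptake than control and negative means less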
[7] = GFP-Q80 aggregate reduction, neuronal-like cells, cell-based, NGF-treated PC12, GFPQ80 (AID 1614); settings: PC12 NGF-treated GFP-polyQ80 inclusion reduction;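 further: lower means fewer inclusions and 0 means no inclusions at all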
[8] = 75Q-TubH aggregate inhibition, S. cerevisiae, yeast (AID 1616); settings: S. cerevisiae 75Q-TubH polyglutamine aggregation suppression; stronger effect = higher value
[9] = P. berghei load reduction in hepatocytes – cell-based, HepG2, luciferase luminescence, HepG2 viability, primary screen (AID 624349);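 further: 100% = mean of DMSO negative control wells on the same plate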; settings: P. berghei liver stage in HepG2, luciferase luminescence, concentration not given here; parasite load remaining: stronger effect = lower value; viability: measured here: HepG2 viability without parasites

Row | SMILES | inhibition [1] | score [2] | rescue above control [3] | cytochrome c release ratio [4] | inhibition of aggregation [5] | glutamate uptake change [6] | inclusion score [7] | aggregation suppression score [8] | parasite load remaining [9] | viability [9]
1 | O=C(Cc1cccs1)NC1C(=O)N2C(C(=O)[O-])=C(C[n+]3ccccc3)CSC12 (stereo unspecified) | 35.1% | 1.38 | -1.43 | 1.22 | 59% | -13.7% | 2 | 1.45 | 179% (inactive) | 74.4%
2 | CCC(=O)OC1CCC2C3CCc4cc(O)ccc4C3CCC12C (stereo unspecified) | 6.67% | 0.64 | -1.7 | 1.72 | 85.9% | -23.3% |  | 0.421 |  | 
3 | NCC1CCC(N)C(OC2C(N)CC(N)C(OC3OC(CO)C(O)C(N)C3O)C2O)O1 (stereo unspecified) | -33.2% | 0.99 | -7.39 | 0.86 | 4.76% | 14.5% | 1.5 | 1.46 |  | 
4 | NCC1OC(OC2C(N)CC(N)C(OC3OC(CO)C(O)C(N)C3O)C2O)C(N)C(O)C1O (stereo unspecified) | 27.6% | 0.94 | -18 | 4.45 | 8.33% | -14.8% | 2 | 1.28 |  | 
5 | CC1CC2C3CCC4=CC(=O)C=CC4(C)[C@@]3(F)C(O)CC2(C)[C@@]1(O)C(=O)CO (stereo partly specified) | 7.1% | 1.26 | 8.02 | 1.12 | 59.3% | -14.9% | 2 | 1.3 |  | 
6 | CC(=O)N[C@@H](Cc1c[nH]c2ccccc12)C(=O)O | 20.8% | 1.18 | 0.41 | 0.48 | 74.4% | 9.72% | 2 | 1.31 | 106% (inactive) | 70.5%
7 | NC[C@@H]1O[C@H](O[C@H]2[C@@H](O)[C@H](O[C@@H]3[C@@H](O)[C@H](N)C[C@H](N)[C@H]3O[C@@H]3O[C@H](CO)[C@@H](O)C[C@H]3N)O[C@@H]2CO)[C@H](N)[C@@H](O)[C@@H]1O[C@H]1O[C@H](CO)[C@@H](O)[C@H](O)[C@@H]1O | -3.41% | 1.7 | 7.71 | 0.95 | 11.6% | 1.1% | 2 | 1.86 |  | 
8 | CC(=O)C1CCC2C3CC=C4CC(OS(=O)(=O)O)CC[C@]4(C)C3CC[C@]12C (stereo partly specified) | -1.98% | 0.85 | 6.71 | 1.34 | 37.2% | 48.1% | 2 | 0.286 |  | 
9 | COc1ccc(CCC(=O)c2c(O)cc(O[C@@H]3O[C@H](CO)C(O)[C@H](O)C3O[C@@H]3O[C@@H](C)[C@H](O)[C@@H](O)[C@H]3O)cc2O)cc1O (stereo partly specified) | 18.6% | 1.15 | -2.46 | 1.1 | 77.8% | -15.4% | 2 | 1.25 | 146% (inactive) | 70.8%
10 | COC1=C2C[C@@H](C)C[C@H](OC)[C@H](O)[C@@H](C)/C=C(\C)[C@@H](OC(N)=O)[C@H](OC)/C=C\C=C(/C)C(=O)NC(=CC1=O)C2=O | -5.02% | 2.11 | 0 | 1.13 | -23.4% | 10.3% |  | 1.43 |  | 
11 | CC12CCC(CC1=O)C2(C)C (stereo unspecified) | 15.1% | 1.08 | 1.05 | 1.24 | 43.2% | 5.12% | 2 | 1.49 |  | 
12 | NCCCC(N)CC(=O)NCC1NC(=O)C(CO)NC(=O)C(N)CNC(=O)C(C2CCN=C(N)N2)NC(=O)/C(=C/NC(N)=O)NC1=O (stereo not drawn) (H-[Dap]S[Dap](ξβ3hOrn)[ΔAla(Z-3-ureido)][X2]; lactam 1-C; configuration not given here) | 21.4% | 1.54 | 3.33 | 2.07 | -24.2% | 13.7% | 1 | 0.882 |  | 
13 | OCCS | 26.7% | 1.26 | -1.67 | 1.18 | 29.4% | 5.07% | 2 | 1.5 |  | 
14 | C[C@@H]1OC(Oc2c(-c3ccc(O)c(O)c3)oc3cc(O)cc(O)c3c2=O)[C@H](O)[C@H](O)[C@H]1O (stereo partly specified) | -5.21% | 1.19 | 16.2 | 0.64 | 72.2% | -4.44% | 2 | 1.5 |  | 
15 | COc1ccc2c(c1OC)C(=O)O[C@H]2[C@@H]1c2ccccc2CCN1C | 69.2% | 1.08 | -8.02 | 0.71 | 72.2% | -0.43% | 2 | 19 |  | 
16 | C[C@@H]1CC2C3C[C@H](F)C4=CC(=O)C=CC4(C)C3(F)[C@@H](O)CC2(C)C1C(=O)COC(=O)C(C)(C)C (stereo partly specified) | 26.8% | 0.1 | -3.49 | 1.09 | 38% | 10.9% | 2 | 0.899 |  | 
17 | CC1(C)O[C@@H]2C[C@H]3C4C[C@H](F)C5=CC(=O)C=CC5(C)[C@@]4(F)[C@@H](O)C[C@]3(C)[C@]2(C(=O)CO)O1 (stereo partly specified) | -27.2% | 1.29 | -9.42 | 0.94 | 61.1% | 15.9% | 2 | 1.43 |  | 
18 | NC[C@@H]1O[C@H](O[C@@H]2[C@@H](CO)OC(O[C@@H]3[C@@H](O)[C@H](N)C[C@H](N)[C@H]3OC3O[C@H](CO)[C@@H](O)[C@H](O)[C@H]3N)[C@@H]2O)[C@H](N)[C@@H](O)[C@@H]1O (stereo partly specified) | -9.63% | 1.53 | 1.69 | 1.36 | 42.9% | -14.4% | 2 | 1.65 |  | 
19 | NCCCCC(N)C(=O)NCC(=O)NC(Cc1cnc[nH]1)C(=O)NC(CCCCN)C(=O)O (stereo unspecified) (H-KGHK-OH; configuration not given here) | -1.51% | 2.04 | 2.83 | 0.86 | 36% | 18.4% | 2 | 1.42 |  | 
